A short description of assay [1]: optical density shifts of acrAB sulA E. coli – strain DRC41, OD650, 48 h, E. coli filamentation inducer project, primary screen (AID 1152).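 Further: E. coli MC1000 strain DRC41 lacking acrAB efflux pump and sulA.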 The note with it: higher = more signal, called active from +8 up or from −8 down.
Assay [2] in a line: probe aLefty1 binding on compound microarray – biochemical, small-molecule microarray, 635/667 nm fluorescence, primary screen (AID 1153).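 Further: score merges spot fluorescence with signal-to-noise ratio from the scanned slide images.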 The following applies: higher = more signal.
A short description of assay [3]: plasmodial surface anion channel blockers, osmotic lysis – cell-based, P. falciparum Indochina, OD700, 1 h, primary screen (AID 1154). The following applies: P. falciparum Indochina infected RBC osmotic lysis, higher = more signal, called active from +8 up or from −8 down.
A short description of assay [4]: plasmodial surface anion channel blockers, osmotic lysis – cell-based, P. falciparum Indochina, OD700, 2 h, primary screen (AID 1155).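 Further: lysis reports solute entry through the parasite surface anion channel PSAC.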 The following applies: P. falciparum Indochina infected erythrocytes, higher = more signal, called active from +8 up or from −8 down.
Assay [5] is described as follows: changes in parasitized red cell lysis, either direction – P. falciparum Indochina, OD700, 3 h, PSAC antagonist project, primary screen (AID 1156). The following applies: P. falciparum-infected erythrocytes, osmotic lysis, higher = more signal, called active from +8 up or from −8 down.
The nature of assay [6]: plasmodial surface anion channel blockers, osmotic lysis – cell-based, P. falciparum Indochina, OD700, 18 h, primary screen (AID 1157). The note with it: P. falciparum Indochina infected erythrocytes, osmotic lysis OD700, 18 h; higher = more signal, called active from +8 up or from −8 down.
Assay [7] can be described thus: S6 kinase pathway phospho-S6 level changes – cell-based, A549, cytoblot, luminescence, serum-stimulated, primary screen (AID 1158).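 Further: serum-stimulated A549 lung adenocarcinoma cells; signal is phosphorylated S6 detected by cytoblot immunostaining with HRP secondary.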 The note with it: 5 h, higher = more signal.
Assay [8] addresses NADPH oxidase 2 (Homo sapiens) (UniProt P04839). As to the kind of experiment: compounds shifting NOX2 Amplex Red fluorescence – cell-based, HEK293-NOX2, PMA-stimulated, NOX inhibitor project, primary screen (AID 1159). Further: test concentration not given here. The note with it: 45 min, higher = more signal, called active from +8 up or from −8 down.
The target in assay [9] is NADPH oxidase 4 (Homo sapiens) (UniProt Q9NPH5). Kind of assay: compounds shifting NOX4 Amplex Red fluorescence – cell-based, HEK293-NOX4, tetracycline-induced, NOX inhibitor project, primary screen (AID 1160). The note with it: HEK293-NOX4, Amplex Red H2O2 fluorescence, 45 min; higher = more signal, called active from +8 up or from −8 down.
Assay [10] addresses NADPH oxidase 5 (Homo sapiens) (UniProt Q96PH1). As to the kind of experiment: compounds shifting NOX5 Amplex Red fluorescence – cell-based, HEK293-NOX5, NOX inhibitor project, primary screen (AID 1161). The following applies: HEK293-NOX5, ionomycin, 45 min, higher = more signal.
Assay [11] in a line: compound effects on lung adenocarcinoma cell viability – A549, calcein-AM fluorescence, 48 h, basal, profiling panel (AID 1162). Further: test concentration not given here. The note with it: higher = more signal.
The nature of assay [12]: compound effects on differentiated 3T3-L1 adipocyte viability – cell-based, 3T3-L1 adipocytes, calcein-AM fluorescence, 48 h, basal, profiling panel (AID 1163). Further: test concentration not given here. The following applies: 3T3-L1 adipocytes viability, higher = more signal.
Assay [13] in a line: compound effects on hepatocellular carcinoma cell viability – HepG2, calcein-AM fluorescence, 48 h, basal, profiling panel (AID 1164). Further: test concentration not given here. The note with it: higher = more signal.
The nature of assay [14]: compound effects on multiple myeloma cell viability – MM1S, calcein-AM fluorescence, 48 h, basal, profiling panel (AID 1165).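 Further: viability of MM1S multiple myeloma cells under basal unstimulated conditions; test concentration not given here.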 The note with it: higher = more signal.
A short description of assay [15]: calcein-AM signal in unstimulated myeloma cells – cell-based, calcein-AM fluorescence, 48 h, PK04 Diversity Set, profiling panel (AID 1166).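 Further: cells grown under basal conditions without added stimulus; test concentration not given here.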 The following applies: RPMI8226 myeloma viability, higher = more signal.
Assay [16] can be described thus: JC-1 mitochondrial signal, unstimulated HepG2 cells – cell-based, JC-1 fluorescence, 24 h, 100 nL compound, profiling panel (AID 1167). Further: test concentration not given here. The note with it: HepG2 mitochondrial potential, higher = more signal.
Assay [17] is described as follows: JC-1 mitochondrial signal, unstimulated adipocytes – cell-based, JC-1 fluorescence, 3T3-L1 adipocytes, 24 h, 100 nL compound, profiling panel (AID 1168). Further: test concentration not given here. The following applies: JC-1 mitochondrial fluorescence, higher = more signal, called active from +8 up or from −8 down.
A short description of assay [18]: JC-1 mitochondrial signal, unstimulated myeloma cells – cell-based, JC-1 fluorescence, RPMI8226, 24 h, 100 nL compound, profiling panel (AID 1169). Further: test concentration not given here. The note with it: JC-1 mitochondrial potential fluorescence, higher = more signal.
A short description of assay [19]: JC-1 mitochondrial signal, unstimulated MM1S myeloma – cell-based, JC-1 fluorescence, 24 h, 100 nL compound, profiling panel (AID 1170). Further: test concentration not given here. The following applies: MM1S mitochondrial potential, higher = more signal.
Assay [20] is described as follows: resazurin metabolic signal in A549 cells – cell-based, resazurin fluorescence, 24 h, PK04 Diversity Set, profiling panel (AID 1171). Further: test concentration not given here. The note with it: A549 viability, higher = more signal, called active from +8 up or from −8 down.

Consider six molecules from PubChem BioAssay.

The structures appear in SMILES notation. Active and inactive are the calls of the source.

Sequence of NADPH oxidase 4 (Homo sapiens) (Q9NPH5 whole entry, looked up): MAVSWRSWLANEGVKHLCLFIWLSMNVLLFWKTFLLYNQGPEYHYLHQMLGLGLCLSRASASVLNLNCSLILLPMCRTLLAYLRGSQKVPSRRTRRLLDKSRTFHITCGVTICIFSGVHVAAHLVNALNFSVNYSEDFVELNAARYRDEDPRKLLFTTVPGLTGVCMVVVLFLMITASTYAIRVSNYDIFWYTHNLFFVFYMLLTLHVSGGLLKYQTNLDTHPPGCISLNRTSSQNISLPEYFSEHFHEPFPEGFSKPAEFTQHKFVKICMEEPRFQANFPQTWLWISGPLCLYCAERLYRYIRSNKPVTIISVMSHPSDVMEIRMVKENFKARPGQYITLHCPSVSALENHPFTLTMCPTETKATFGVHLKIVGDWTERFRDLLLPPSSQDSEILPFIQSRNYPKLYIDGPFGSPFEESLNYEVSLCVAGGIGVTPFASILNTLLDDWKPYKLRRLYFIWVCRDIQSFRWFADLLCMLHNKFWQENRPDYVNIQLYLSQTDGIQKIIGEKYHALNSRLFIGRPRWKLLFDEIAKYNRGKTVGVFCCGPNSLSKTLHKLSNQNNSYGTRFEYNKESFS
Sequence of NADPH oxidase 5 (Homo sapiens) (Q96PH1 whole entry, looked up): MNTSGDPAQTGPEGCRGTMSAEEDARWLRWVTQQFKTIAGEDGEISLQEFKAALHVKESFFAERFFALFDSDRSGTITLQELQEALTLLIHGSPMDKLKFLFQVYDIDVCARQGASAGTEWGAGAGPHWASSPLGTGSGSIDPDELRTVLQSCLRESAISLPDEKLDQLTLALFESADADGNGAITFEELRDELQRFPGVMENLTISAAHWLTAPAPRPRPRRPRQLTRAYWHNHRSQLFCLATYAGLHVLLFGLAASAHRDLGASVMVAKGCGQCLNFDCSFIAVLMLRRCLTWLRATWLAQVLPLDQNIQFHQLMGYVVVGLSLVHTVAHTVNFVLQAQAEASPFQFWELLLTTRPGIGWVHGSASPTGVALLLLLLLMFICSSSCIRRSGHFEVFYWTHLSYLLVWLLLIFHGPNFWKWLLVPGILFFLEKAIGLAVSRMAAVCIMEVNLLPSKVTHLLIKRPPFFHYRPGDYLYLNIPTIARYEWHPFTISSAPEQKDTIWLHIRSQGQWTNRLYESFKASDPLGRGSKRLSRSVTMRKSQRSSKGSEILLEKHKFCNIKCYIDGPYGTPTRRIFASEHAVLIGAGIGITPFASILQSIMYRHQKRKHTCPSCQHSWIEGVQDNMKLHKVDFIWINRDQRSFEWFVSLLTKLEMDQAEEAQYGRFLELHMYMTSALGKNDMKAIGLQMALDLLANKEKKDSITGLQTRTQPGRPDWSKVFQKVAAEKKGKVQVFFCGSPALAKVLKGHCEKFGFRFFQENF
Sequence of NADPH oxidase 2 (Homo sapiens) (P04839 whole entry, looked up): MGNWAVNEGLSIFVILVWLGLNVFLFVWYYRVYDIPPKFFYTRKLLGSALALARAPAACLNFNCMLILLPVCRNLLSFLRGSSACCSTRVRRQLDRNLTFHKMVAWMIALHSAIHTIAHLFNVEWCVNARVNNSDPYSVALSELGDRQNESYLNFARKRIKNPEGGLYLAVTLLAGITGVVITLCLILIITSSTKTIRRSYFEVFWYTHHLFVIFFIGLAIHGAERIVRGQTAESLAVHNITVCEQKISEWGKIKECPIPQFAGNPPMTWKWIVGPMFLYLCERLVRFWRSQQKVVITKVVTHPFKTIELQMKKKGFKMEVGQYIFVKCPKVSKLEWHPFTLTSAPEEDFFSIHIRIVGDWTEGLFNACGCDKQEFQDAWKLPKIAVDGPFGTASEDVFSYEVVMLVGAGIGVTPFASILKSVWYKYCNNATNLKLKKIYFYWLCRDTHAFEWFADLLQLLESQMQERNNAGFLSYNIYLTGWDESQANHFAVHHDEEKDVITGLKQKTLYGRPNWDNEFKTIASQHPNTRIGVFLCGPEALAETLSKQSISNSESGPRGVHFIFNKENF

Take `C[C@H]1CC[C@H]2C(=O)O[C@H](COc3ccc(C(C)(C)C)cc3)CN2[C@@H]1c1ccc(Br)cc1`: the z-score in assay [1] was -0.421 (inactive); in assay [3], 0.683 (inactive); in assay [4], 0.237 (inactive); in assay [5] it was -0.889 (inactive); in assay [6] it was 0.465 (inactive); in [7], -0.338. Besides, the z-score in assay [8] was 0.215 (inactive); in assay [9], 0.644 (inactive); in assay [10], 0.974; in [11], 0.354; in [12], 0.356; in assay [13] it was 0.573. The z-score in assay [14] was 0.0772; in [15] it was -2.09; in assay [16] it was -0.568; in assay [17], -0.372 (inactive); in [18] it was -0.841; in [19], 1.33. In assay [20], the z-score is 0.636 (inactive). In assay [2], this molecule came in with a composite z-score of -0.412.
As to `CCOC(=O)NN=C1C[C@@H](O)[C@@H](O)[C@@H]2[C@@H]3C(=O)N(C(C)(C)C)C(=O)[C@@H]3CC[C@H]12`, the z-score in [1] is 1.04 (inactive); in assay [3] it was 0.521 (inactive); in assay [4], 0.16 (inactive); in assay [5] it was 0.786 (inactive); in assay [6], 0.18 (inactive); in assay [7], 0.698. Moreover, the z-score in [8] is -1.89 (inactive); in assay [9], 0.644 (inactive); in assay [10] it was 0.0282; in assay [11], 0.338; in [12], -0.666; in [13], 1.34. The z-score was 0.469 in assay [14]; 0.541 in [15]; 0.361 in assay [16]; 0.314 (inactive) in [17]; -0.252 in assay [18]; -1.59 in assay [19]. For the same molecule, in assay [20], the z-score was -0.974 (inactive). The composite z-score in assay [2] came out at 0.0701.
Consider `CC(=O)O[C@H]1C2=CO[C@H](C)[C@H]3[C@H]4C5=C([C@H](O)[C@H]6O[C@H]6C5=O)[C@H](OC4C)[C@@]23C(=O)[C@@H]2O[C@@H]21` (stereo not given in full), for which the z-score is -0.16 (inactive) in assay [1]; -0.312 (inactive) in assay [3]; -0.431 (inactive) in assay [4]; 0.128 (inactive) in [5]; 0.1 (inactive) in [6]; -1.05 in assay [7]. Moreover, the z-score in assay [8] was -0.717 (inactive); in assay [9], -0.891 (inactive); in assay [10], -0.242; in assay [11] it was -1.7; in [12], -0.827; in assay [13], -3.46. Also, the z-score in assay [14] was -3.43; in [15], -3.37; in assay [16] it was -3; in assay [17], 0.12 (inactive); in assay [18] it was -0.871; in [19], -2.88. Besides, the z-score in [20] is -2.43 (inactive). Moreover, the composite z-score in [2] is -0.0477.
Regarding `COC(=O)CC=C[C@@H](C)[C@@H](C=NO[C@H](C)c1cn([C@H](CO)Cc2ccccc2)nn1)OC`, the z-score in [1] is -0.36 (inactive); in assay [3], 0.727 (inactive); in assay [4] it was 0.0995 (inactive); in assay [5] it was -0.721 (inactive); in assay [6], 0.0239 (inactive); in assay [7] it was -0.505. Also, the z-score was 0.824 (inactive) in assay [8]; 0.541 (inactive) in assay [9]; 0.299 in assay [10]; -0.0647 in assay [11]; 0.304 in assay [12]; -0.458 in [13]. Further, the z-score is 0.209 in assay [14]; 0.0397 in [15]; -0.741 in [16]; -1.24 (inactive) in assay [17]; 0.923 in [18]; 1.74 in [19]. Besides, in assay [20], the z-score was 0.556 (inactive). In addition, the composite z-score in assay [2] was -0.104.
Turning to `CCOC(=O)[C@H](Cc1ccccc1)NC(=O)CCC1CC(OC(=O)NCc2ccc3c(c2)OCO3)CC2(CCCC(COC(=O)NCCC(C)C)O2)O1` (stereo not given in full), the z-score is 0.241 (inactive) in assay [1]; 25.3 (active) in [3]; 11.5 (active) in [4]; 1.26 (inactive) in assay [5]; 1.5 (inactive) in assay [6]; 0.274 in [7]. The z-score is 1.3 (inactive) in assay [8]; 0.25 (inactive) in assay [9]; 0.277 in [10]; 0.339 in assay [11]; 1.36 in assay [12]; -1.58 in assay [13]. The z-score in assay [14] was -3.41; in assay [15], -3.9; in [16], 0.162; in assay [17], -0.375 (inactive); in [18], -0.212; in assay [19] it was -1.32. Further, the z-score in assay [20] was -0.149 (inactive). For the same molecule, the composite z-score in assay [2] was -0.0162.
Consider `CCO[C@H](c1cc(OC)cc([N+](=O)[O-])c1OC)[C@H](C)C=CCC(=O)OC`, for which the z-score in assay [1] was 0.722 (inactive); in assay [3], 0.905 (inactive); in assay [4] it was -0.222 (inactive); in assay [5] it was -0.361 (inactive); in [6] it was 0.148 (inactive); in assay [7] it was -0.168. Moreover, the z-score in [8] is -0.295 (inactive); in assay [9] it was 0.276 (inactive); in [10] it was 0.893; in assay [11], 1.23; in assay [12], -0.629; in assay [13], 0.381. The z-score in assay [14] was 1.02; in [15], 0.799; in assay [16] it was 0.879; in assay [17], 0.269 (inactive); in assay [18], 0.752; in [19] it was -0.929. Further, the z-score in assay [20] was -0.625 (inactive). For the same molecule, the composite z-score in [2] was -0.202.
